Laboratory results: the supplement of paper PMC10849652
About 8,800 targets were measured; listed, in parts, are those with a hit and a random draw of the rest. About 0.5% of all pairs of compound and target were hits.

Legend:
Experiment in all cases: log2 fold change, soluble protein after heating vs DMSO (PISA); higher = thermal stabilisation; K562 lysate, 10 uM; active = over 0.2 and 3.5 SD of the protein, either way, in both replicates (recomputed)
[1] = compound: C1=CC=C(C=C1)[C@H](COC2=CC3=C(C=C2)NC(=O)N3)NC(=O)C4=CC=CN(C4=O)CC5=CC(=C(C=C5)F)F
Outline: (§1)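 Log-two fold change in thermal stability relative to solvent controls is reported from duplicates. For each sample, crude K562 extract from dounce-homogenised pellets in PBS pH 7.4 with 1 mM MgCl2, at 1 mg/mL protein, was treated with 10 μM compound for 30 min. Aliquots heated for 3 min across 48°C-58°C were pooled, brought to 0.5% NP-40 at 4°C and cleared at 21,000xg for 90 min. The supernatant was quantified by TMTpro 16plex LC-MS/MS with channel sums equalised.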

[2] = compound: CC1=C(SC2=C1C(=N[C@H](C3=NN=C(N32)C)CC(=O)N)C4=CC=C(C=C4)Cl)C
Outline: as §1

[3] = compound: CC1=C2C(=CC=C1)N=C(N(C2=O)C3=CC=CC=C3C)CN4C=NC5=C(N=CN=C54)N
Outline: as §1

[4] = compound: Cc1sc2c(c1C)C(c1ccc(Cl)cc1)=N[C@@H](CC(=O)OC(C)(C)C)c1nnc(C)n1-2
Outline: as §1

[5] = compound: c1ccc([C@@H]2C[C@H]2NC2CCNCC2)cc1
Outline: as §1

Measured: log2 fold change

GTF2A1 (UniProt P52655)
Chain of UniProt P52655 (P52655 whole entry, looked up): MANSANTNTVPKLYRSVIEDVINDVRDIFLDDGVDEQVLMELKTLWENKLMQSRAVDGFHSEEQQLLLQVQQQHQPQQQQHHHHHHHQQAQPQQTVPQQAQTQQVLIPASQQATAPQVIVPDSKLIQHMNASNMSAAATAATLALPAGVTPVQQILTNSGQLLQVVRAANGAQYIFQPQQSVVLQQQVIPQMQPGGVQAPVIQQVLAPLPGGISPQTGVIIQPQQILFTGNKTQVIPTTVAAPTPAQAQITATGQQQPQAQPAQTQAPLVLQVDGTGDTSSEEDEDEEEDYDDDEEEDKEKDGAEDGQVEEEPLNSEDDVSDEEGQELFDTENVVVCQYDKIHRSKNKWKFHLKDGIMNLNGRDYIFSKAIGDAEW
inactive: [1] 0.025 | [2] -0.033 | [3] -0.01 | [4] -0.057 | [5] 0.202

ISCA1 isoform 2 (UniProt Q9BUE6)
inactive: [1] 0.005 | [2] -0.03 | [3] 0.016 | [4] -0.021 | [5] 0.099

HMGB1 (UniProt P09429)
inactive: [1] 0.053 | [2] -0.048 | [3] 0.032 | [4] 0.056 | [5] 0.115

HMGN4 (UniProt O00479)
inactive: [1] -0.137 | [2] -0.395 | [3] -0.186 | [4] 0.297 | [5] 0.513

HTT (UniProt P42858)
inactive: [1] 0.039 | [2] -0.088 | [3] 0.064 | [4] 0.066 | [5] -0.054

HDAC1 (UniProt Q13547)
Chain of UniProt Q13547 (Q13547 whole entry, looked up): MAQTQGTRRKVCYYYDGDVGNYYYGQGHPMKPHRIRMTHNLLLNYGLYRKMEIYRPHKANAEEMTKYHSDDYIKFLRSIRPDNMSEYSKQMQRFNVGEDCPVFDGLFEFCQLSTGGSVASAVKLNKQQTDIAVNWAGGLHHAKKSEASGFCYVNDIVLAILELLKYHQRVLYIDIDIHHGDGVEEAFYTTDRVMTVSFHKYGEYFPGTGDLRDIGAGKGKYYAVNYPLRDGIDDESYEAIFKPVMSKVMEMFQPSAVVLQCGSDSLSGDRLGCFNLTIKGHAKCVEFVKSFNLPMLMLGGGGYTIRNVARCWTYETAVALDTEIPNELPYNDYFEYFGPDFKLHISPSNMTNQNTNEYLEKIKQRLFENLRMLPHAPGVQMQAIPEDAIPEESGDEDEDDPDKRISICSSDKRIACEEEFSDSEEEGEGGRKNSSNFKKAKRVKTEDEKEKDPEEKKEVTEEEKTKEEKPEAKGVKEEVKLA
inactive: [1] -0.04 | [2] 0.02 | [3] 0.001 | [4] -0.025 | [5] -0.015

HNRNPD isoform 2 (UniProt Q14103)
Chain of UniProt Q14103 (Q14103 whole entry, looked up): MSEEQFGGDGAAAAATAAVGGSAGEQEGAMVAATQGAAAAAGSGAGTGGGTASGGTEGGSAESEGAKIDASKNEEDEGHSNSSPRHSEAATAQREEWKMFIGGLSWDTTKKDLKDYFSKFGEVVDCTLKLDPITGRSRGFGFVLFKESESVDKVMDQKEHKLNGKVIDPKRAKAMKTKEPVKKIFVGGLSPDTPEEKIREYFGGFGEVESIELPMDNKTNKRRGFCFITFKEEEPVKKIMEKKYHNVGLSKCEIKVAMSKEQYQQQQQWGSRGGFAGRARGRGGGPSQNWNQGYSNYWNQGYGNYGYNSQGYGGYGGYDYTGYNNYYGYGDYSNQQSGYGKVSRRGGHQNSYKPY
inactive: [1] 0.059 | [2] -0.015 | [3] -0.01 | [4] 0.018 | [5] 0.125

GMPS (UniProt P49915)
inactive: [1] -0.014 | [2] -0.001 | [3] 0.02 | [4] 0.019 | [5] 0.088

GTF2H4 (UniProt Q92759)
Chain of UniProt Q92759 (Q92759 whole entry, looked up): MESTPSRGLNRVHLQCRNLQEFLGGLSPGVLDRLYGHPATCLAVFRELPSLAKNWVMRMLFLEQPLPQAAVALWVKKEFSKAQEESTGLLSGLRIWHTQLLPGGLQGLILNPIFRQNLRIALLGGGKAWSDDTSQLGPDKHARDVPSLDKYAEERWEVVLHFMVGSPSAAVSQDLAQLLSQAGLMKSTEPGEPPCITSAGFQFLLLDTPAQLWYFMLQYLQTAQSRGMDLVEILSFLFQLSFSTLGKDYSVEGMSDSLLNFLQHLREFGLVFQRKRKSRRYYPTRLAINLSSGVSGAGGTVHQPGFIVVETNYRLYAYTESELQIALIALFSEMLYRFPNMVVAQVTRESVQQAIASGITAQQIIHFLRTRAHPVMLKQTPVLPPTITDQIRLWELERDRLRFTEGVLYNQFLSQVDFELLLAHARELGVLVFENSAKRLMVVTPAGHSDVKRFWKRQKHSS
inactive: [1] -0.08 | [2] 0.044 | [3] 0.039 | [4] 0.015 | [5] 0.02

ILRUN (UniProt Q9H6K1)
Chain of UniProt Q9H6K1 (Q9H6K1 whole entry, looked up): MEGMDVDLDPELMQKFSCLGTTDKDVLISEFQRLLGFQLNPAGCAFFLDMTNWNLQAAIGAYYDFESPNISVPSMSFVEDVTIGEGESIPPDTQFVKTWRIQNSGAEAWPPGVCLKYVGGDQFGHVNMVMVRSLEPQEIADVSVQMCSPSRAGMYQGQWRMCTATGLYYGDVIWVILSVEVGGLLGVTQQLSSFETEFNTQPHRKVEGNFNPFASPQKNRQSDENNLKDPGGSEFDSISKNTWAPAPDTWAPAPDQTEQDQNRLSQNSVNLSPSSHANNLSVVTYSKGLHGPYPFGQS
inactive: [1] 0.078 | [2] -0.021 | [3] 0.03 | [4] 0.009 | [5] 0.028

GSTZ1 (UniProt G3V4T6)
inactive: [1] 0.035 | [2] 0.002 | [3] -0.036 | [4] 0.062 | [5] -0.042

HDGFL2 isoform 2 (UniProt Q7Z4V5)
Chain of UniProt Q7Z4V5 (Q7Z4V5 whole entry, looked up): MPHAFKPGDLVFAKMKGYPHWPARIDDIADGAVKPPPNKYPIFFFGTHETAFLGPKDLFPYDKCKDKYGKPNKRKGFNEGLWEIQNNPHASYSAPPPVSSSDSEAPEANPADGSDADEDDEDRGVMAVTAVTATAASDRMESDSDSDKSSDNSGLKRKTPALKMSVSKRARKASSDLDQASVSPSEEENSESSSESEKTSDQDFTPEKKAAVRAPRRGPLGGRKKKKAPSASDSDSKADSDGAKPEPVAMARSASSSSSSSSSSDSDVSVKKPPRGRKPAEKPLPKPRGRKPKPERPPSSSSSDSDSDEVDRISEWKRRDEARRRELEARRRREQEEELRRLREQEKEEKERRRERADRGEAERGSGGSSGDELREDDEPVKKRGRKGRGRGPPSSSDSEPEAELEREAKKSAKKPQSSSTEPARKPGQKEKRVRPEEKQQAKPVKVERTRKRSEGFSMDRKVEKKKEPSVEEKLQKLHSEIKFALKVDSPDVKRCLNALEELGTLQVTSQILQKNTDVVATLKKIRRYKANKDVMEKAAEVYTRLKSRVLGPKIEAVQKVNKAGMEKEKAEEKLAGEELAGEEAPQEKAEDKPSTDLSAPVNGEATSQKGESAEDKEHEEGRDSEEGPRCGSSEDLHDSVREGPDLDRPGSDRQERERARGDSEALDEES
inactive: [1] 0.051 | [2] -0.014 | [3] 0.01 | [4] -0.076 | [5] -0.212

HNRNPM (UniProt P52272)
inactive: [1] -0.099 | [2] 0.034 | [3] 0.041 | [4] -0.025 | [5] 0.014

IMPDH2 (UniProt H0Y4R1)
inactive: [1] -0.048 | [2] 0 | [3] -0.077 | [4] -0.018 | [5] -0.203

GRK6 isoform 2 (UniProt P43250)
inactive: [1] 0.086 | [2] -0.034 | [3] -0.135 | [4] 0.084 | [5] -0.018

HEATR6 (UniProt Q6AI08)
inactive: [1] -0.039 | [2] -0.086 | [3] 0.05 | [4] 0.008 | [5] 0.014

HNRNPAB isoform 3 (UniProt Q99729)
inactive: [1] -0.015 | [2] 0.023 | [3] -0.025 | [4] 0.01 | [5] -0.069

IRAK1 (UniProt P51617)
Chain of UniProt P51617 (P51617 whole entry, looked up): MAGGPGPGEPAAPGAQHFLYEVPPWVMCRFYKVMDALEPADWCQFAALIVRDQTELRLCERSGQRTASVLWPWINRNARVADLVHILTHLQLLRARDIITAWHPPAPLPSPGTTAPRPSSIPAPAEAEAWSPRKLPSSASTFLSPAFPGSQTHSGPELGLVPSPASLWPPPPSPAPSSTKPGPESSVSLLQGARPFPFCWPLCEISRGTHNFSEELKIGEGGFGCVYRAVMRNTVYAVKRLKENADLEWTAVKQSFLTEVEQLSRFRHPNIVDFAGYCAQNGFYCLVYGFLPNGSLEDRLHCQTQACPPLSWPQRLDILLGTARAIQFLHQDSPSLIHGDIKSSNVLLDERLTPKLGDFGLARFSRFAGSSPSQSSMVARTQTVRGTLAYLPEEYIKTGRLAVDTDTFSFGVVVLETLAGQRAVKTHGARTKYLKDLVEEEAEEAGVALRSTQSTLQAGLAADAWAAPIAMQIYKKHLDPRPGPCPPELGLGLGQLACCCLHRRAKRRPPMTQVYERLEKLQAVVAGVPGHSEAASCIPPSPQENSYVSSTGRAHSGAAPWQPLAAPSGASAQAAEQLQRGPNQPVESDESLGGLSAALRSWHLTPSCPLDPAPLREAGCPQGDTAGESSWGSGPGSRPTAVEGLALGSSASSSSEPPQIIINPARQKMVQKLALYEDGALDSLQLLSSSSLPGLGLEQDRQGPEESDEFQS
inactive: [1] -0.146 | [2] -0.028 | [3] -0.001 | [4] 0.004 | [5] 0.026

IMPDH2 (UniProt P12268)
inactive: [1] 0 | [2] -0.014 | [3] -0.007 | [4] 0.045 | [5] 0.017

IFNGR1 (UniProt P15260)
inactive: [1] 0.094 | [2] 0.083 | [3] 0.142 | [4] -0.299 | [5] -0.479

KDM6A (UniProt O15550)
inactive: [1] -0.024 | [2] -0.019 | [3] 0.049 | [4] -0.03 | [5] 0.008

HSP90AA4P (UniProt Q58FG1)
inactive: [1] 0.012 | [2] 0.1 | [3] -0.008 | [4] -0.101 | [5] -0.308

HDAC10 (UniProt Q969S8)
inactive: [1] -0.076 | [2] 0.115 | [3] 0.21 | [4] 0.197 | [5] -0.055

GSK3B isoform 2 (UniProt P49841)
inactive: [1] 0.036 | [2] -0.003 | [3] -0.042 | [4] 0.029 | [5] -0.074

HAUS3 (UniProt Q68CZ6)
inactive: [1] -0.035 | [2] 0.023 | [3] 0.051 | [4] -0.032 | [5] 0.064

KDM5C (UniProt P41229)
Chain of UniProt P41229 (P41229 whole entry, looked up): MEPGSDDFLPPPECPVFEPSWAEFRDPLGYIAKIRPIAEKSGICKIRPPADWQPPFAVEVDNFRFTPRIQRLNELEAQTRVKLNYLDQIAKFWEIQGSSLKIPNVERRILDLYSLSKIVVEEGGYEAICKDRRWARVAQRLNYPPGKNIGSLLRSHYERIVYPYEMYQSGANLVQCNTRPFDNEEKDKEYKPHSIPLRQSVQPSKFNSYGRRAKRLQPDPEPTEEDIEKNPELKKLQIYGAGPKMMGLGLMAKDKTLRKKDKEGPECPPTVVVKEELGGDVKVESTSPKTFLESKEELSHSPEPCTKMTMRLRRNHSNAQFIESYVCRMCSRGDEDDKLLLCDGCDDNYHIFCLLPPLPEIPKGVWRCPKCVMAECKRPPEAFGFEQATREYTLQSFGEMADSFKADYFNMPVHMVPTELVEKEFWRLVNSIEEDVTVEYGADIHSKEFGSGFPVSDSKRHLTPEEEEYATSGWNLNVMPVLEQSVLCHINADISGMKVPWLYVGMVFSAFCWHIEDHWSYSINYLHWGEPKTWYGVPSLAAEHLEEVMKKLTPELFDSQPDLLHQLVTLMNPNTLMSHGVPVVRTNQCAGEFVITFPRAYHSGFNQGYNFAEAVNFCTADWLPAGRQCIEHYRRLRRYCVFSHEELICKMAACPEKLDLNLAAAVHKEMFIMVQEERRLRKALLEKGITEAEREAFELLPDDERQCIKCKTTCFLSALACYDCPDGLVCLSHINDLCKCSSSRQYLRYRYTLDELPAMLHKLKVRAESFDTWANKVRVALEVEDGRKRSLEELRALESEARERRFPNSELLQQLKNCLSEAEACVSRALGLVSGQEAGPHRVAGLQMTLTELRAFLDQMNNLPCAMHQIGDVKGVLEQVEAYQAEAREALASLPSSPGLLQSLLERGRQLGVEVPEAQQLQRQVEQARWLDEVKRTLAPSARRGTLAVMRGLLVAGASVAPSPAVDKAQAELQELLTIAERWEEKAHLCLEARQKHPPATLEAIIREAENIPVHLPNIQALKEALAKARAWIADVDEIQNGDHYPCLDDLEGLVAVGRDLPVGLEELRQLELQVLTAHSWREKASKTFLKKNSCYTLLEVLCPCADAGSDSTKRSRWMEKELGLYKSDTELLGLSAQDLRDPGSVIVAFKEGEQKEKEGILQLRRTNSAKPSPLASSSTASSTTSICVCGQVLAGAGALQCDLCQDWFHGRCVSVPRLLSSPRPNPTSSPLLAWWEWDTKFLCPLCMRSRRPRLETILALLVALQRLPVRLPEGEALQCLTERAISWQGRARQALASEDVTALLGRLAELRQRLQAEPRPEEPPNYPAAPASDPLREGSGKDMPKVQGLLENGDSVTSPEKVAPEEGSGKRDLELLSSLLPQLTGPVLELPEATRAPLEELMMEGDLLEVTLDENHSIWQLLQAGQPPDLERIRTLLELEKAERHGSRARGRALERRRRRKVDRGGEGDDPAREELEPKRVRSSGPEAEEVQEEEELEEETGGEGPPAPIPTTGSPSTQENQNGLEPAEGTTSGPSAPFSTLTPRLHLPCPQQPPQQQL
inactive: [1] -0.01 | [2] 0 | [3] 0.008 | [4] -0.01 | [5] 0.032

KIAA0930 isoform 2 (UniProt Q6ICG6)
inactive: [1] 0.3 | [2] -0.034 | [3] -0.051 | [4] 0.07 | [5] 0.031

GTF2H1 (UniProt P32780)
inactive: [1] 0.006 | [2] -0.035 | [3] 0.089 | [4] 0.025 | [5] 0.006
